# Screening data: PubChem, several laboratories
# BoNT A protease: BoNT/A light chain protease inhibitors, primary screen, biochemical, flow cytometry, MLPCN library; inhibition, % at 10 µM; AID 588499, 2011; 0.17% of 360,000 active; multiplex microsphere protease substrate cleavage; further: plate controls were buffer without enzyme for full effect and enzyme alone for no effect
# BoNT-F LC inh: BoNT/F light chain protease inhibitors, primary screen, biochemical, flow cytometry, MLPCN library. Botulinum neurotoxin type F light chain protease (Clostridium botulinum). Multiplex microsphere protease cleavage assay. inhibition, % at 10 µM. 0.22% of 360,000 active. AID 588497, 2011; in the data active means inhibition above about 35%, passing the limit was not always enough; inconclusive means no clear call, values can overlap the other calls; further: plate controls were buffer without enzyme for full effect and enzyme alone for no effect
# Anthrax LF prot: Bacillus anthracis LF protease inhibitors, primary screen, biochemical, multiplex microsphere, MLPCN library; inhibition, % at 10 µM; multiplex microsphere protease cleavage assay; Lethal factor (Bacillus anthracis), P15917; AID 588501, 2011; 0.12% of 360,000 active; further: plate controls were buffer without enzyme for full effect and enzyme alone for no effect
# Autofluor counter: counter-screen for toxin protease inhibitors: compound fluorescence | compound autofluorescence counterscreen, microsphere flow cytometry; active compounds read high | fluorescence intensity (concentration not given with the values) | 3.1% of 360,000 active; in the data active means fluorescence intensity above about 16000; inconclusive means no clear call, values can overlap the other calls
# BH1578 lux ind: inducers of Vibrio cholerae quorum light production without autoinducers, primary screen, BH1578 luxS cqsA deficient, single point. activation, % at 18.7 µM. V. cholerae BH1578 lux reporter, luminescence, 6 h. AID 588436, 2011. 0.16% of 350,000 active; in the data active means activation mostly above about 9.7%, no sharp cut-off; inconclusive means no clear call, values can overlap the other calls; inactive means mostly below about 3.7%
# BJeLR lethal: MLPCN primary cell-based screen for lethality selective to Ras in HRASV12 cells; BJeLR (HRASV12) viability, CellTiter-Glo ATP luminescence, 48 h; AID 1554, 2009; 0.17% of 300,000 active; inhibition, % (concentration not given with the values); in the data active means inhibition above about 50%; inconclusive means no clear call, values can overlap the other calls
# The depositor's hits bear a star; i = inactive; ? = inconclusive; / = no result shown. The list is not random: actives were taken first. Their share in the collection is about 3.7%. Unless noted, no stated cut-off is given here; in the data, active means inhibition above about 30%; inconclusive means no clear call, values can overlap the other calls; inactive means below that.
SMILES,BoNT A protease,BoNT-F LC inh,Anthrax LF prot,Autofluor counter,BH1578 lux ind,BJeLR lethal
CCc1nc2ccc(C(=O)NCC3CCCCC3)cn2c1N(C)Cc1ccc(OC)cc1,0,-9,-6,3602,i,/
N#Cc1c2n(c3c(=O)n(Cc4ccccc4)cnc13)CCCC2,-5,-7,-2,17920*,0,5
COc1ccc(C2C(Oc3ccccc3)C(=O)N2c2cc(C)ccc2C)cc1OC (stereo not given),-1,-3,-11,20605*,i,-8
CCOc1cc(CNCCc2ccc(S(N)(=O)=O)cc2)ccc1OCc1ccccc1,-5,-18,-2,22507*,0,18
CCOC(=O)C1=CCN(S(=O)(=O)c2ccc(Br)cc2)C1c1ccccc1 (stereo not given),-1,2,-8,4398,/,/
Cc1nc2c(-c3ccccc3)c(C)nn2c(C)c1CCC(=O)N1CCC2(CC1)OCCO2,?,62*,?,?,-1,-2
CC1(C)CC(=O)C2=C(C1)N(c1ccc(F)cc1)C(=O)C2(NC(=O)c1ccccc1F)C(F)(F)F (stereo not given),-1,-10,-5,9945,i,-2
COc1ccccc1CN1CCc2c([nH]c3ccccc23)C1,-3,-18,8,6280,0,0
Cc1cccc(OCC(=O)Nc2cccc(C(=O)Nc3ccccc3C(=O)O)c2)c1,0,-6,-2,1922,0,-3
CCOc1ccc(-c2nnc3n2N=C(c2ccc(OC)cc2)CS3)cc1,6,10,4,19797*,-16,5
CSc1ccccc1NC(=O)CN(c1cccc(C)c1)S(C)(=O)=O,-4,-6,1,23782*,0,1
O=S(=O)(c1ccc(Br)cc1F)N1CCCCC1CCO (stereo not given),0,-2,3,3843,0,/
COc1nc(C#N)nc(N(C)C)n1,0,-1,-2,20512*,-1,15
CCCCCCCCNC(=O)CCNC(=O)c1ccc(C(C)(C)C)cc1,-2,-3,-4,16679*,2,-5
O=C(/C=C/c1ccccc1)NNC(=O)C1CC1,4,4,-4,21872*,0,6
Cc1cccc(OCC(=O)Nc2ccc3nc(C)sc3c2)c1,1,2,4,3368,0,4
O=C(Nc1cc(C(F)(F)F)cc(C(F)(F)F)c1)O[C@@H]1c2ccccc2[C@@H]2Cc3csc[n+]3[C@H]12,0,-9,-2,5865,/,/
CCCc1cc(C(=O)OC)c(NC(=O)CCCC(=O)O)s1,0,-2,3,4683,-1,-2
C=CCn1c(CCNC(=O)c2ccc(Cl)c(Cl)c2)nnc1SCCOc1ccc(OC)cc1,?,-3,0,21454*,-3,-2
COc1ccc(CN(CCCN2CCOCC2)C(=O)Nc2ccccc2)cc1OC,?,-3,-7,22584*,i,2
CCc1ccc(NCCC(=O)c2ccc(Cl)cc2)cc1,-1,-8,-5,7029,-2,-2
COc1cccc(-c2cc(C(=O)NCCc3ccccc3)no2)c1,7,8,0,21462*,-1,-15
CCSc1ncc(Cl)c(C(=O)Nc2ccccc2C)n1,0,6,8,4089,i,-1
OC(CNCc1ccccc1Cl)COc1ccc(F)cc1 (stereo not given),-1,-21,0,4015,-2,-3
CC1CC2(CC(CN(C3CCCCC3)C3CCCCC3)OC2=O)C(=O)O1 (stereo not given),0,-8,-4,5915,/,/
Cc1cc(C)cc(CC2CC(=O)N(c3cc(C)on3)C2=O)c1 (stereo not given),0,0,1,19958*,-12,10
COc1ccc(C(=O)Nc2ccc(-c3cn4ccsc4n3)cc2)cc1S(=O)(=O)N1CCOCC1,?,4,-10,20320*,-6,-3
Cc1nn(-c2ccccc2)c(N2CCCC2)c1/C=N/NC(=O)c1ccccc1O,0,-4,-2,2502,0,1
